Active and inactive are the calls of the source. No rule for the calls is given here. A value given as a limit tells only on which side of the number the result lay.

This assay can be described thus: cell-free Rh123 fluorescence quenching read-out – biochemical, dry powder samples, uHTS hits, counter-screen for mtPTP inhibitor project, dose response (AID 743361). The note with it: Rhodamine 123 fluorescence quenching counterscreen.
One may read the IC50 as the midpoint of a concentration-inhibition curve. As to `O=C(Nc1cccc(Cl)c1)c1cc(-c2ccccc2)on1`, the IC50 was > 100 µM (inactive). `O=C(Nc1ccc(F)cc1F)c1cc(-c2ccccc2)on1`: the IC50 was > 100 µM (inactive). The value for `COc1ccc(C(=O)CCN2CCCC(C)C2)cc1` (stereo unspecified) was > 100 µM (inactive); that for `COc1ccc(Cl)cc1C(=O)Nc1ccc(CCN2CCOCC2)cc1` was > 100 µM (inactive); that for `O=C(Nc1ccccc1C(F)(F)F)c1cc(-c2ccccc2)on1` was > 100 µM (inactive). The value for `O=C(Nc1ccccc1OCc1ccccc1)c1cc(-c2cccc(O)c2)on1` was > 100 µM (inactive); that for `O=S(=O)(Nc1ccc(CCN2CCCCC2)cc1)c1ccc(F)c(Cl)c1` was > 100 µM (inactive). The value for `CN1CCN(c2ccc(NS(=O)(=O)c3cccc(Cl)c3)cc2)CC1` was > 100 µM (inactive); that for `O=C(Nc1cccc(F)c1)c1cc(-c2cccc(O)c2)on1` was > 100 µM (inactive). `COc1c(Cl)cccc1NC(=O)c1cc(-c2cccc(O)c2)on1`: the IC50 was > 100 µM (inactive). The result for `CN1CCN(Cc2ccc(NS(=O)(=O)c3cccc(Cl)c3)cc2)CC1` reads > 100 µM (inactive); that for `CN1CCN(c2ccc(NC(=O)c3cccc(OCc4ccccc4)c3)cc2)CC1`, > 100 µM (inactive); that for `O=C(Nc1ccc(CN2CCCCC2)cc1)c1cccc(OCc2ccccc2)c1`, 55.4 µM (active).

Turning to `COc1ccc(Cl)cc1C(=O)Nc1cccc(CN2CCN(C(=O)OC(C)(C)C)CC2)c1`, the IC50 was 73.5 µM (active). The result for `O=C(Nc1cccc(Cl)c1)c1cc(-c2ccc(Cl)cc2)on1` reads > 100 µM (inactive). For `COc1ccc(/C=C/C(=O)Nc2cccc(Cl)c2)cc1O`, the IC50 was > 100 µM (inactive). The result for `C[C@@H]1CCC[C@H](C)N1CCCC(=O)c1ccc(Br)cc1` reads > 100 µM (inactive); that for `CN1CCN(c2ccc(NS(=O)(=O)c3cc(Cl)cc(Cl)c3)cc2)CC1`, > 100 µM (inactive). With `COc1ccc(Cl)cc1C(=O)Nc1ccc(CN2CCCCC2)cc1`, the IC50 was > 100 µM (inactive). The result for `Cc1ccc(Cl)cc1NC(=O)c1cc(-c2cccc(O)c2)on1` reads > 100 µM (inactive). The result for `CCCc1cc(C(=O)Nc2c(F)cc(F)cc2Br)no1` reads > 100 µM (inactive); that for `COc1ccc(Cl)cc1S(=O)(=O)Nc1ccc(CCN2CCCCC2)cc1`, > 100 µM (inactive); that for `O=C(Nc1cccc(Cl)c1)c1cc(-c2cccc(O)c2)on1`, > 100 µM (inactive). With `COc1ccc(Cl)c(C(=O)Nc2ccc(CN3CCN(C)CC3)cc2)c1`, the IC50 was > 100 µM (inactive). Turning to `COc1ccc(NC(=O)c2cc(-c3ccc(Cl)cc3)on2)cc1Cl`, the IC50 is > 100 µM (inactive). The result for `CCc1ccccc1NC(=O)c1cc(-c2ccccc2)on1` reads > 100 µM (inactive). The value for `CCCc1cc(C(=O)Nc2ccc(Br)cc2)no1` was > 100 µM (inactive). The result for `COc1ccc(Cl)cc1C(=O)Nc1ccc(N2CCCCC2)cc1` reads > 100 µM (inactive); that for `COc1ccccc1C(=O)Nc1ccc(C(=O)N2CCCCC2)cc1`, > 100 µM (inactive); that for `O=C(Nc1ccc(N2CCCCC2)cc1)c1cccc(OCc2ccccc2)c1`, > 100 µM (inactive). Regarding `CC(C)C1CCN(CCCC(=O)c2ccc(Br)cc2)CC1`, the IC50 was 64.6 µM (active).

The record behind these values is PubChem BioAssay AID743361 (Molecular Libraries Program, Specialized Chemistry Center, …, 2014).
